Screening results as filed in PubChem BioAssay.
CCT modulator: changes cytosolic chaperonin activity; activity change, % (no concentration beside the values), hits read low; 0.3% of 360,000 active; purified chaperonin ATPase assay, HTRF ADP detection, 30 min; in the data active means activity change below about -30%; further: on the % scale 0 is the no-effect control and ±100 the full control effect
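We incubate TRiC, 40 or 20 nM final, with library compounds at 76 uM and 10 uM ATP for 30 min at 37 °C. ADP formed is detected with Transcreener HTRF reagents after 30 min at room temperature.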
TCR act: activators of T cell receptors | primary human leukocytes, anti-CD3, IL-2 HTRF, 48 h | Potency, µM (top dose mostly 9.22 µM), for inactives: top-dose activation of IL-2 secretion, hits mostly activators | 330,000 tested, under 10 active; active means well fitted activation curve with a large enough effect; further: % of control where 0% means no effect
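Readout: HTRF IL-2, Eu-cryptate/d2 antibody pair, 320nm excitation, 665nm emission. Stimulus: a-CD3 beads, no co-stimulation. Cells: primary human leukocytes. Exposure: 48 hr with compound.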
pAkt inh: blocks phosphorylation of Akt | 0.32% of 360,000 active | Neuro2A IGF-stimulated pAkt S473 HTRF, 20 min; hits give low values | activity change, % for hits at 50 µM | AID 651550; in the data active means activity change below about -80%; further: on the % scale 0 is the no-effect control and ±100 the full control effect
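Neuro2A cells (4,500/well, DMEM with 0.5% FBS) were treated with compound at a single 50 µM final concentration, stimulated with 6 nM IGF for 20 min at 37 °C, and lysed. Phospho-Akt Ser473 was read by HTRF as 665/615 ratio ×10^4.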
TSHR antag: blocks TSH signaling through the human TSH receptor. activity change, negative = inhibition, % at 11.5 µM. 0.2% of 330,000 active. TSHR-expressing cells, TSH-stimulated cAMP HTRF, 2 h; hits give low values. P16473. AID 504810;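 active means activity change below a set negative limit, meaning inhibition stronger than a set level, cut at about -70% in these data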; further: on the % scale 0 is the no-effect control and ±100 the full control effect
Target sequence (P16473 whole entry, looked up): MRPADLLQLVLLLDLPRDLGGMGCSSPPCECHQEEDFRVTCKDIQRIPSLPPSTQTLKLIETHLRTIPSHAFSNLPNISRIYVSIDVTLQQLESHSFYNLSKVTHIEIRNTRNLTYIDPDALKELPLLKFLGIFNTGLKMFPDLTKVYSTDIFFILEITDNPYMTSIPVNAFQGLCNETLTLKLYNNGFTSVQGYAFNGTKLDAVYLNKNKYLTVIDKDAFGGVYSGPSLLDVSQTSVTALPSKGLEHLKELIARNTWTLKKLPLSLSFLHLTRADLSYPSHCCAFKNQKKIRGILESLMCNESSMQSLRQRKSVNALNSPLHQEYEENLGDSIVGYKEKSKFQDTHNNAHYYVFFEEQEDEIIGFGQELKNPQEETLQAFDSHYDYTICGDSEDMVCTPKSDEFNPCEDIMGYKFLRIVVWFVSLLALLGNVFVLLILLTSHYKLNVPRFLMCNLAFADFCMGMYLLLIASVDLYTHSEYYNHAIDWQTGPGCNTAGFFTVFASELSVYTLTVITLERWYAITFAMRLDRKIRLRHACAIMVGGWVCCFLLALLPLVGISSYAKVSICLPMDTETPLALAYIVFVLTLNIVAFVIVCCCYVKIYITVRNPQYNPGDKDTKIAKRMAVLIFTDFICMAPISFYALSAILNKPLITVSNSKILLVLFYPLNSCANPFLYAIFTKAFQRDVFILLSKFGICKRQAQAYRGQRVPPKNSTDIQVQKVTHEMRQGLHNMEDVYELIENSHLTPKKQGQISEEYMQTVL
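Competitive HTRF cAMP read-out (cryptate anti-cAMP antibody, cAMP-d2; 30 min, room temperature) in freshly harvested TSHR cells. Compounds added before TSH at EC80 (4nM final), followed by 2 hours' incubation at 37 deg C.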
Active calls of the source: *; i = inactive; . = not tested or not shown; [ ] = remark or other dose. The list is not random: actives were taken first. Their share in the collection is about 0.74%.

SMILES	CCT modulator	TCR act	pAkt inh	TSHR antag
COc1ccc(-c2ccc(=O)n(CC(=O)NCC3COCCO3)n2)cc1 (stereo not given)	1	2%	i	11
CN1CCN(C2=CC3=CC(=C(C#N)C#N)CCC3CC2)CC1 (stereo not given)	0	8%	i	-93*
Nc1nc(SCC(=O)Nc2cc(-c3ccccc3)nn2-c2ccccc2)n[nH]1	-97*	1%	i	-10
O=C(CSc1nc2ccccc2c(=O)[nH]1)N1CCN(S(=O)(=O)c2ccccc2)CC1	-1	-2%	-84%*	-6
CCOC(=O)c1cc(C(C)(C)C)oc1CN	1	-6%[46.1 µM]	i	-9
CCOC(=O)CC1=NS(=O)(=O)c2ccccc2N1	3	11%	-106%*	5
OC[C@@H]1CN(CCN2CCOCC2)C[C@H](n2cnc3c(NC4CCCC4)ncnc32)O1	0	.	i	.
CN(C)S(=O)(=O)N1CCC(Oc2ccc(C(=O)NCC(C)(C)CO)cc2)CC1	-2	-5%	i	15
CC1CC(C)CN(C(=O)c2ccncc2)C1 (stereo not given)	-38*	0%	i	5
Cc1cccc(C(=O)NCC(=O)OCc2cc(=O)n3ccsc3n2)c1	-2	-2%	i	1
CCc1ccc(-n2c(SCc3c(C)noc3C)nnc2-c2ccncc2)cc1	-6	3%	i	-7
CCOc1ccc(NC(=O)C2CC(=O)N(c3ccccc3F)C2)cc1 (stereo not given)	1	-2%	i	1
O=C(CN1C(=O)C2C3C=CC(C3)C2C1=O)NCCc1ccccc1 (stereo not given)	-51*	4%	i	9
Cc1ccccc1-n1nnnc1SC1CCOC1=O (stereo not given)	2	1%	i	-88*
Cc1ccccc1OCCC(=O)OCC(=O)NNC(=O)c1cccs1	1	-1%	i	-10
Cc1ccc(NC(=O)Cn2ncc3c([nH]c4ccccc43)c2=O)cc1Cl	1	2%	i	-70*
CC(=O)O[C@]1(C(C)=O)CC[C@H]2[C@@H]3C=C(C)C4=CC(=O)CC[C@@H]4[C@H]3CC[C@@]21C	1	-3%	i	-9
O=C(CSc1nnc(C2CC2)n1Cc1ccco1)NCC(F)(F)F	0	4%	i	-10
O=C(CN1C(=O)NC2(CCOc3ccccc32)C1=O)c1ccc(Br)cc1 (stereo not given)	-5	-1%	i	5
COCCNC(=O)C1CCCN(S(=O)(=O)c2cccc3nsnc23)C1 (stereo not given)	1	0%	i	-11
Cc1cc(C(=O)OCC(=O)Nc2ccccc2Br)c(C)o1	-53*	-4%	i	16
CCCNC(=O)CN1C(=O)COc2ccc(S(=O)(=O)N3CC(C)CC(C)C3)cc21 (stereo not given)	-46*	-2%	i	31
O=C1CC(C(=O)Nc2cccc3ccccc23)C2(CCCC2)O1 (stereo not given)	-1	-1%	i	-5
Cc1nc2ccc3nc(NC(=O)c4ccc(S(=O)(=O)N5CCOCC5)cc4)sc3c2s1	-1	.	-100%*	-12
Cc1cccc(-c2nnc(SC(C)C(=O)N3CCOCC3)o2)c1 (stereo not given)	-1	-1%	i	-2
SMILES	CCT modulator	TCR act	pAkt inh	TSHR antag
Cc1cc(C)c(C#N)c(Nc2ccccc2C)n1	-1	5%	i	-3
CCOC(=O)C1=CCN(S(=O)(=O)c2cccc(Cl)c2)C1c1cccc(C)c1 (stereo not given)	0	.	i	.
O=C(COC(=O)c1ccc(F)cc1Cl)NC1CC1	-50*	.	i	.
CC12CCC(C/C1=N\OC(=O)c1ccc(F)cc1)C2(C)C (stereo not given)	1	2%[46.1 µM]	-96%*	-1
O=C(c1ccc(Br)o1)N1CCN(C/C=C/c2ccccc2)CC1	0	5%	-109%*	4
COc1cccc(C2C(C#N)=C(N)Oc3c2oc(CO)cc3=O)c1OC (stereo not given)	-1	1%	i	-6
Cc1cccc2cc(/C=N/NC(=O)c3ccccc3O)c(Cl)nc12	-1	-4%[46.1 µM]	i	-72*
OC(CN1CCN(c2cccc(Cl)c2)CC1)C(c1ccccc1)c1ccccc1 (stereo not given)	-44*	-12%	i	-12
O=C(NCC1CCOCC1)c1ccc(-c2ccc(F)c(F)c2)c2ccoc12	1	.	i	.
